Among the data in paper PMC7862700, “An all-to-all approach to the identification of sequence-specific readers for epigenetic DNA modifications on cytosine” are binding signal values, retold here.

Common to all, as to assay: DAPPL (digital affinity profiling via proximity ligation, sequencing); 10 mM Tris-HCl pH 7.5, 50 mM NaCl, 1 mM DTT, 4% glycerol, room temperature, 30 min; GST-TFs on glutathione beads, 16-mer random dsDNA library, 0.1% formaldehyde crosslink after washing; high values mean tight binding
What all share (conditions): protein: recombinant; tags: N-terminal GST; dsDNA, one strand shown

One experiment has as its target T1, ERG (Homo sapiens, UniProt P11308 1-479).
T1 sequence: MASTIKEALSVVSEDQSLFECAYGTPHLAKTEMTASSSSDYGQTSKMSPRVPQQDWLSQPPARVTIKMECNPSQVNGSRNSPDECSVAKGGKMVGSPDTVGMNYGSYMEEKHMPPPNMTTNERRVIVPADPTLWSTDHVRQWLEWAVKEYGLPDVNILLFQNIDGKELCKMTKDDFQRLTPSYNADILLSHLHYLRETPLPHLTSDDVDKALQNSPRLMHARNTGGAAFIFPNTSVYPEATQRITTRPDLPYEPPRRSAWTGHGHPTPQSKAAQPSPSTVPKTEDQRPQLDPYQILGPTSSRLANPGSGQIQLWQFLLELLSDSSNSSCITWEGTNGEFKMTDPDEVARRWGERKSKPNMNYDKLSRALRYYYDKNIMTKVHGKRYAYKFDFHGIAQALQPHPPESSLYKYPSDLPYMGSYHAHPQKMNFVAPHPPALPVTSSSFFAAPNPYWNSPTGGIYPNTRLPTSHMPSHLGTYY
In a few lines: (§1)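 Binding signal is defined as a hexamer's read frequency for one factor over its frequency for the tag-only sample. To obtain reads, GST-fused human transcription factors were expressed in yeast, captured on glutathione beads, barcoded with DNA and pooled with that sample. Pools met 200 nmole of a 16-mer random double-stranded DNA library in Tris/NaCl/DTT/glycerol buffer for 30 min at room temperature before washing, 0.1% formaldehyde crosslinking, proximity ligation (BsaI/T4 ligase, 1 h, 37 °C), PCR and Illumina NextSeq500 sequencing.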

A further experiment deals with SPI1 (Homo sapiens, UniProt P17947 1-270). In outline: as §1
The target of another experiment is SPIB (Homo sapiens, UniProt Q01892 1-262). In a few lines:
as §1

The target of the next experiment is T2, ELK3 (Homo sapiens, UniProt P41970 1-407).
T2 sequence: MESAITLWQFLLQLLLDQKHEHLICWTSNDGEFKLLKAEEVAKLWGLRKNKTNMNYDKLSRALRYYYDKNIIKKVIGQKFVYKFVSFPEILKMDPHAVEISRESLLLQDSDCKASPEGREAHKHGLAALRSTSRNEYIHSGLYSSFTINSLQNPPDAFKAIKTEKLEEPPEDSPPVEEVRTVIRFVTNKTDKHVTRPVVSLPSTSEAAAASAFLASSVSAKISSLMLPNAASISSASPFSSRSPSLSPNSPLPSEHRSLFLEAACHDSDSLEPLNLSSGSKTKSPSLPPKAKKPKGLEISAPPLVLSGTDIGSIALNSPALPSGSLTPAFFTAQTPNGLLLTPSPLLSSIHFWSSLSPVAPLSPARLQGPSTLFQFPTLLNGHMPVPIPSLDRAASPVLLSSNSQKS
In a few lines: as §1

The target in another experiment is T3, SPIC (Homo sapiens, UniProt Q8N5J4 1-248).
T3 sequence: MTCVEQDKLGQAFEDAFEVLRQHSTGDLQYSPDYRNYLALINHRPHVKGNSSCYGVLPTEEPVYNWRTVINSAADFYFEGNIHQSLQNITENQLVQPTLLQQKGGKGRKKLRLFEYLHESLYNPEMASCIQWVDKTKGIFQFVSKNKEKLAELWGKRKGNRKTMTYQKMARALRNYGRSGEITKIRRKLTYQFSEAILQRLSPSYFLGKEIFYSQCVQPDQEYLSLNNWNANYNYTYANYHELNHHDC
In outline: as §1

In the next experiment the target is T4, ETV2 (Homo sapiens, UniProt O00321 1-342).
T4 sequence: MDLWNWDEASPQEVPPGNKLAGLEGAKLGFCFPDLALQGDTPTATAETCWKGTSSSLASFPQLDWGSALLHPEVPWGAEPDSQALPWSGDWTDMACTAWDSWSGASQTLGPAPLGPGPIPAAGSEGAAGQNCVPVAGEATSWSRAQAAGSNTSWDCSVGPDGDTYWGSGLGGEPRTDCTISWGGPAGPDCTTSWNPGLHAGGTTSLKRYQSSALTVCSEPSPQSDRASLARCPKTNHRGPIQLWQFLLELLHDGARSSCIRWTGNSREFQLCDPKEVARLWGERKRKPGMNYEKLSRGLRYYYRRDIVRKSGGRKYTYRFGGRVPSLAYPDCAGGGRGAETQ
In a few lines: as §1

The target in a further experiment is T5, ERF (Homo sapiens, UniProt P50548 1-548).
T5 sequence: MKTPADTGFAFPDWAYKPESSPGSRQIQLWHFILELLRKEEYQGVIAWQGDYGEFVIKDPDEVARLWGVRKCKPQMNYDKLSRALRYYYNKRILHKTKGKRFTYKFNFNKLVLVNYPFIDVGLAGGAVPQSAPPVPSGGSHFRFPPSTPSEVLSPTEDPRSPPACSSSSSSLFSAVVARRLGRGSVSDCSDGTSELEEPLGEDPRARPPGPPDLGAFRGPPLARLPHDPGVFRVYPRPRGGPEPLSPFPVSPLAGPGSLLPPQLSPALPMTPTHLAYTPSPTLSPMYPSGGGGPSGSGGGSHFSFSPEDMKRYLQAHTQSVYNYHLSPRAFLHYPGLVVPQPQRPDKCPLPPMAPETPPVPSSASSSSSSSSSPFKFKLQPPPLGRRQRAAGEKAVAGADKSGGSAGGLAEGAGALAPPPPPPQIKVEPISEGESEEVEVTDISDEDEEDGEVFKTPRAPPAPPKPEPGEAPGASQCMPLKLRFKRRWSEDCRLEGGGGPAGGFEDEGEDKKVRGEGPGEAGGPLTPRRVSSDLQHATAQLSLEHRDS
In outline: as §1

The target in the next experiment is T6, ETS2 (Homo sapiens, UniProt P15036 1-469).
T6 sequence: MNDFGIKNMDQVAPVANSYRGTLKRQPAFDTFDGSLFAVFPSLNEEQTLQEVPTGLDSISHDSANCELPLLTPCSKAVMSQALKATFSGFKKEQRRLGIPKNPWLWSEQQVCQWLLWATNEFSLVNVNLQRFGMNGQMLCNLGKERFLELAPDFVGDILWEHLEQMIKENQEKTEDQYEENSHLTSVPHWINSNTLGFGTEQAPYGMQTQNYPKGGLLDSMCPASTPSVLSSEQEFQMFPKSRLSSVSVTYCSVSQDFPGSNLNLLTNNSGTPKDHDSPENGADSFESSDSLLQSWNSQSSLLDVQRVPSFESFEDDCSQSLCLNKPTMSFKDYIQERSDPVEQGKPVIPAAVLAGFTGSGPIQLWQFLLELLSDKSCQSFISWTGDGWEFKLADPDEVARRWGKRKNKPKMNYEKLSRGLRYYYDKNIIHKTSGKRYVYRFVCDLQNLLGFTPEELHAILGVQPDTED
In a few lines:
as §1

For the next experiment, the target named is T7, EHF (Homo sapiens, UniProt Q9NZC4 1-300).
T7 sequence: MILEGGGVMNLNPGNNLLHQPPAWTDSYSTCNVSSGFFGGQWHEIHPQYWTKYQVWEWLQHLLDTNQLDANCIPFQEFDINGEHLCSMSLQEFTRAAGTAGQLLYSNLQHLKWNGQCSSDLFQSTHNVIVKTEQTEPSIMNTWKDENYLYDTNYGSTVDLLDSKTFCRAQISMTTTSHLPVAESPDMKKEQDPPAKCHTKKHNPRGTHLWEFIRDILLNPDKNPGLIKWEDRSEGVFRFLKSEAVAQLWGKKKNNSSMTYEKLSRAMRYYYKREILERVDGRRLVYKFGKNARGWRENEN
In a few lines: as §1

Another experiment deals with T8, ELK4 (Homo sapiens, UniProt P28324-2 1-405).
T8 sequence: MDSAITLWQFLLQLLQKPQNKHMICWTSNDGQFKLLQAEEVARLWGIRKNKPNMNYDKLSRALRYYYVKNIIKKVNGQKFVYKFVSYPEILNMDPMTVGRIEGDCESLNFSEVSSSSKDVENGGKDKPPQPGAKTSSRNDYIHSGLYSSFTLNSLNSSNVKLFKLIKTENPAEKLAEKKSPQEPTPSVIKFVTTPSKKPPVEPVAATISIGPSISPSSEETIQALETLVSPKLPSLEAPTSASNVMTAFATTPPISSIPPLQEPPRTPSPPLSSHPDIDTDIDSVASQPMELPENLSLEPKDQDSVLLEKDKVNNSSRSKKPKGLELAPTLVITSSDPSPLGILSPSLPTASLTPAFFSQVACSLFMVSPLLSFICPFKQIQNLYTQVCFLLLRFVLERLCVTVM
In a few lines: as §1

A further experiment deals with T9, ELF3 (Homo sapiens, UniProt P78545 1-371).
T9 sequence: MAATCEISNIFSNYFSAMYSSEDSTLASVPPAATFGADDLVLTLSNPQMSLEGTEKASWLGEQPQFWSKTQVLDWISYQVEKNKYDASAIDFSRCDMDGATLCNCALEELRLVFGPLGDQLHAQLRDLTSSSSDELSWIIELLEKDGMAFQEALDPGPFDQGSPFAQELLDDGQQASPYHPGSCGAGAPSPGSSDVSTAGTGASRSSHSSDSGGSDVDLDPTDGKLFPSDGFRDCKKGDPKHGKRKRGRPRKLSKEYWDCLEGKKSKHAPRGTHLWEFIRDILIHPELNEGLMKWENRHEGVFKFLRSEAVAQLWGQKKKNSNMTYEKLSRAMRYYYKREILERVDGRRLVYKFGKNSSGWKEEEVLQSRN
In a few lines:
as §1

In another experiment the target is ETV1 (Homo sapiens, UniProt P50549 1-477). In a few lines:
as §1

The target of the next experiment is T10, ETV3L (Homo sapiens, UniProt Q6ZN32 1-361).
T10 sequence: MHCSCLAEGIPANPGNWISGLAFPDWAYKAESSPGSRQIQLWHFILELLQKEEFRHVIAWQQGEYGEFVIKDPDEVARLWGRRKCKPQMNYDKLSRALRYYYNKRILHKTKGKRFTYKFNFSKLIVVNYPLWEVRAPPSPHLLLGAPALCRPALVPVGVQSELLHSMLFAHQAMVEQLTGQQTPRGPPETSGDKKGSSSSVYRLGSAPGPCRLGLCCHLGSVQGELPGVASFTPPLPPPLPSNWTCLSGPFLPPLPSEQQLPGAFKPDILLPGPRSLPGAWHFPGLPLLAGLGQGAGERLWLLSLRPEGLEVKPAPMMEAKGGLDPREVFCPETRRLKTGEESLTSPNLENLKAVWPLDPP
In outline: as §1

The target in a further experiment is T11, SPDEF (Homo sapiens, UniProt O95238 1-335).
T11 sequence: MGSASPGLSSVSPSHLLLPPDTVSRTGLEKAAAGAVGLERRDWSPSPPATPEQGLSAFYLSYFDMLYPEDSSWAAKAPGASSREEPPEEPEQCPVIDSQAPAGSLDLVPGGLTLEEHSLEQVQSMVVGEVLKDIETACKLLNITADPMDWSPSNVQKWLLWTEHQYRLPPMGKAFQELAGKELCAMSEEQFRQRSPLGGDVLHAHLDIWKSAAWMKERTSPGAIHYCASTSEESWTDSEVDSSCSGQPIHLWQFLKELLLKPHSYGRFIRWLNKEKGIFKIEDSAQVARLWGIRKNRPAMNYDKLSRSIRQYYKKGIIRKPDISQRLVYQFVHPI
In outline:
as §1

A further experiment addresses T12, ETV3 (Homo sapiens, UniProt P41162-2 1-143).
T12 sequence: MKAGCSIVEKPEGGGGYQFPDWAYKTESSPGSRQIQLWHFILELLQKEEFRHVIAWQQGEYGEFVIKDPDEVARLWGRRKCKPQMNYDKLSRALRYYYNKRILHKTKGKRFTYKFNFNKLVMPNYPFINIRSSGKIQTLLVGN
In outline: as §1

Chain of ETV1 (P50549 whole entry): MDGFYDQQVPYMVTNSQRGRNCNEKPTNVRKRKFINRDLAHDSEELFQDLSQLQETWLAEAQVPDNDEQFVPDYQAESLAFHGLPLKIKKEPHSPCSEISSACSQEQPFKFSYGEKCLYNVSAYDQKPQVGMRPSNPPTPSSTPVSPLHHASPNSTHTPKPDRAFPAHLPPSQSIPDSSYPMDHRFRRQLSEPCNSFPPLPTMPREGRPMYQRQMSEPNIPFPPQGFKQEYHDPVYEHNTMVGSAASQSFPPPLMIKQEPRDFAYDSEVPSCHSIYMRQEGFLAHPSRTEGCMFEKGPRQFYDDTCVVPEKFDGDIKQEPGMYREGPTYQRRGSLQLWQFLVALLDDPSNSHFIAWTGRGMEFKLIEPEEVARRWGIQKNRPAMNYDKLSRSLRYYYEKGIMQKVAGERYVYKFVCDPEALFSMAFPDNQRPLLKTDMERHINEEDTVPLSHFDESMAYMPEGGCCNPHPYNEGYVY
Chain of SPIB (Q01892 whole entry): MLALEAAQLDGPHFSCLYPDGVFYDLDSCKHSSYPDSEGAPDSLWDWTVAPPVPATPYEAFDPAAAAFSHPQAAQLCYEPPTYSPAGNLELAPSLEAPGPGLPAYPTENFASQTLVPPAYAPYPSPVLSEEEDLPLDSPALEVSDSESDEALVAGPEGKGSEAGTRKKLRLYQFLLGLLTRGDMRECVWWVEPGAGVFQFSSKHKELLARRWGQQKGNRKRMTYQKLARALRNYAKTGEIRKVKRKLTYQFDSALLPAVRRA

Turning to TGCAGG, the binding signal was 1.01 fold enrichment (6-mer frequency, TF over GST control) with ERG; 1.03 fold enrichment (6-mer frequency, TF over GST control) with SPI1; 1.07 fold enrichment (6-mer frequency, TF over GST control) in the experiment with SPIB; 1.03 fold enrichment (6-mer frequency, TF over GST control) with ELK3; 1.01 fold enrichment (6-mer frequency, TF over GST control) with SPIC; 1.03 fold enrichment (6-mer frequency, TF over GST control) in the experiment with ETV2. Also, the binding signal with ERF was 1.01 fold enrichment (6-mer frequency, TF over GST control); in the experiment with ETS2, 1.02 fold enrichment (6-mer frequency, TF over GST control).
Turning to AGATGG, the binding signal in the experiment with SPIC is 1.1 fold enrichment (6-mer frequency, TF over GST control); with ETV2, 1.02 fold enrichment (6-mer frequency, TF over GST control).
Take AGGTCC: the binding signal with ERG was 1.02 fold enrichment (6-mer frequency, TF over GST control); with EHF, 1.05 fold enrichment (6-mer frequency, TF over GST control); in the experiment with SPIC it was 1.2 fold enrichment (6-mer frequency, TF over GST control); with ELK4 it was 1.02 fold enrichment (6-mer frequency, TF over GST control); with ETV2, 1.08 fold enrichment (6-mer frequency, TF over GST control); with ELF3, 1.07 fold enrichment (6-mer frequency, TF over GST control). The binding signal with ETV1 is 1.05 fold enrichment (6-mer frequency, TF over GST control); with ETV3L it was 1.03 fold enrichment (6-mer frequency, TF over GST control); with SPDEF, 1.24 fold enrichment (6-mer frequency, TF over GST control); with ETV3 it was 1.03 fold enrichment (6-mer frequency, TF over GST control).
